According to PubChem BioAssay AID652104 (National Center for Advancing Translational Sciences (NCATS), 2013):
Several values for one entry are separate records, joined by “and”; a condition that tells them apart may be missing. Identical values can stand only once. The whole screen tested about 410,000 compounds, of which about 7,200 (1.8%) were called active. About 7% were inconclusive and are not listed. Calls follow the shape of the dose curve; as a rule, active = well fitted activation curve with a large enough effect; inconclusive = small, poorly fitted or top-dose-only effect, or another doubt; inactive = no such curve, though single readings can be large or run the other way. The sample as a whole holds a higher share of actives than the screen did.

test: qHTS of TDP-43 Inhibitors; settings: TDP-43 expressing yeast growth rescue, BacTiter-Glo, 24 h; series mostly up to 46.1 µM; growth rescue (activation): at the top concentration; also: nearly all actives have a fitted effect of over 50% in size; as to growth rescue (activation): % of control where 0% means no effect
How it was run: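 Luminescence from BacTiter-Glo reports growth of TDP-43-expressing yeast after 24 hr at 30 deg C with compound. Cells were raffinose-pregrown to mid-log, then seeded in galactose medium at OD600=0.02.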
Potency is read from the fitted curve at half-maximal effect.

Structure (SMILES)	growth rescue (activation)	Potency
O=C(Nc1cccc(C(=O)O)c1)/C(=C\c1ccccc1)NC(=O)c1ccc(Br)o1	-9.24% (inactive)	–
COc1ccc(CCn2cc3c(c2-c2ccc(Br)cc2)c(=O)n(C)c(=O)n3C)cc1OC	2.32% (inactive)	–
CCn1c(=O)c(=O)n(CC)c2cc(N3CCCCC3)c(NC(=O)c3cccc(F)c3)cc21	-6.82% (inactive)	–
C=Cc1ccc(Cn2c(C(=O)O)c(CNC3CCCC3)c3ccc(C)cc32)cc1	19.4% (inactive)	–
Cc1ccc(C)c(N2CCN(C(c3ccccc3)c3nnc(-c4ccccc4)o3)CC2)c1 (stereo unspecified)	20.5% (inactive)	–
Cn1c(=O)c2[nH]c(NCC3CCCO3)nc2n(-c2ccccc2)c1=O (stereo unspecified)	0.787% (inactive)	–
CC(O)(c1cccc(F)c1)c1nc(-c2ccc3c(c2)OCO3)cs1 (stereo unspecified)	-55.4% (inactive)	–
CCOC(=O)c1sc(NC(=O)/C=C/c2ccc(C(C)C)cc2)c(C(=O)OCC)c1C	-1.08% (inactive)	–
CSCc1cc(N2CCOCC2)nc(SCc2ccc(Cl)cc2Cl)n1	–	22.4 µM (active)
COC(=O)[C@]1(S(=O)(=O)c2ccccc2)C[C@@H]2ON=C(c3ccc(OC)cc3)[C@@H]2C1	–	17.8 µM (active)
Cc1ccc(CNC(=O)CCc2c(C)nc3c(c(C)nn3-c3ccccc3)c2C)cc1	7.91% (inactive)	–
Cc1ccc(Nc2nc3ccccc3nc2-n2nc(C)cc2C)c(Cl)c1	27.7% (inactive)	–
C=CCC(NCc1ccco1)c1ccc(OC)cc1 (stereo unspecified)	-8.96% (inactive)	–
COc1ccc(S(=O)(=O)c2cn(C)c3cc(N4CCCCC4)c(F)cc3c2=O)cc1	21.4% (inactive)	–
COc1ccc(C(=O)NCC2CCCCC2)cc1S(=O)(=O)N1CCCC1	4.93% (inactive)	–
COc1ccc(-c2cc3nc(C)c(CCC(=O)NC(C)CCc4ccco4)c(C)n3n2)c(OC)c1 (stereo unspecified)	–	17.8 µM (active)
Cc1ccc(OCC(=O)Nc2ccc(OCc3cc(=O)n4c(C)csc4n3)cc2)cc1C	7.26% (inactive)	–
CSc1nc(-c2ccc(F)cc2)nc2c1Cc1c(CO)cnc(C)c1O2	21.5% (inactive)	–
CC(C)Cc1ccc(-c2cc3nc(NCc4cccc(Cl)c4)ccn3n2)cc1	9.06% (inactive)	–
CSc1cccc(NC(=S)N(C(C)C)C(C)c2ccccn2)c1 (stereo unspecified)	-6.51% [at 9.22 µM] (inactive)	–
O=C(CCn1ccc2cc(S(=O)(=O)N3CCCC3)ccc21)NCc1cccc(Cl)c1	17.2% (inactive)	–
Cc1cccc(CCNS(=O)(=O)c2ccc(S(=O)(=O)NC3CCCC3)cc2)c1	-9.75% (inactive)	–
Cc1cccc(Cn2c(SCc3ccc(C(=O)N4CCC(C)CC4)cc3)nc3ccncc32)c1	-2.39% (inactive)	–
CCOc1ccc(NC(=O)CSc2nncn2C)cc1	-8.46% (inactive)	–

Structure (SMILES)	growth rescue (activation)	Potency
CCOC(=O)c1c(NC(=O)COc2cc(C)ccc2C(C)C)sc(C)c1C	8.05% (inactive)	–
CCOc1ccc(-c2cc(C)n3nc(C(=O)Nc4ccc(C)c(C)c4)cc3n2)cc1	10% (inactive)	–
CCOc1ccc(-c2ccc(SCC(=O)N3CCOCC3)nn2)cc1	-8.68% (inactive)	–
COc1ccc(NC(=O)c2ccc3nc(CCc4ccccc4)oc3c2)c(OC)c1	-6.5% (inactive)	–
CC(NC(=O)c1cc2c(=O)n3ccccc3nc2n(C(C)C)c1=N)c1ccccc1 (stereo unspecified)	9.02% (inactive)	–
Cc1cc(C)cc(NC(=O)Cn2nc(N3CCN(c4ccccc4)CC3)ccc2=O)c1	20.2% (inactive)	–
O=C1[C@@H]2C(c3cccnc3)=NO[C@@H]2C(=O)N1c1ccc(Cl)cc1Cl	–	35.5 µM (active)
Cc1cc(NC(=O)CC(C)C)cc(-c2nc3ncccc3o2)c1O	23.5% (inactive)	–
Cc1ccc(-c2cnc(C3CC3)o2)cc1S(=O)(=O)Nc1cccc(C)c1C	17% (inactive)	–
COc1ccc(-c2nc(CCNC(=O)c3ccc(Br)o3)cs2)cc1	–	12.6 µM (active)
COc1cc(C(F)(F)F)c(C(=O)N(C)c2ccc(Cl)cc2)cn1	-13.9% [at 1.82 µM] (inactive)	–
CC(=O)Nc1cccc(NC(=O)CSc2cn(CC(=O)N3CCCC3)c3ccccc23)c1	17.1% (inactive)	–
COc1ccc(Cn2ccn(Cc3cccc(OC)c3)c(=O)c2=O)cc1	14.9% (inactive)	–
Cn1c(=O)c2c(-c3ccccc3Br)n(Cc3ccccc3)cc2n(C)c1=O	–	22.4 µM (active)
Cc1ccc2nc(-c3ccccc3)c(CC3CCCCC3)n2c1	0% (inactive)	–
O=C(N/N=C/c1cccc(OCc2ccccc2)c1)c1ccc(Br)o1	–	11.2 µM (active)
CCOC(=O)C1CCCN(C(=O)c2ccc(-n3ccc4ccccc43)s2)C1 (stereo unspecified)	9.38% (inactive)	–
O=C(O)COCC(=O)NCc1csc2ccc(Cl)cc12	-10.6% (inactive)	–
Cc1ccc2oc3c(c(=O)c2c1)C(c1ccc(O)cc1)N(Cc1ccc2c(c1)OCO2)C3=O (stereo unspecified)	-1.95% (inactive)	–
COc1ccc(-n2cnc3cc(C(=O)NC4CCCC4)ccc32)cc1	–	28.2 µM (active) and 17.8 µM (active)
O=C(Nc1ccc(OC(F)(F)F)cc1)C1CCCN(S(=O)(=O)c2ccc(Br)s2)C1 (stereo unspecified)	0% (inactive)	–
O=C(CSc1nc(Nc2ccc(F)c(F)c2)c2ccccc2n1)c1ccc(Cl)cc1	14.9% (inactive)	–
CCOC(=O)C(=Cc1ccccc1)C(=O)c1ccccc1	–	6.31 µM (active)
Cc1ccc(NC(=O)CN2C(=O)C(c3ccc(F)cc3)=NC23CCCCCC3)c(C)c1	7.76% (inactive)	–

Structure (SMILES)	growth rescue (activation)	Potency
CC1CCN(C(=O)CN(c2ccc(Oc3ccccc3)cc2)S(C)(=O)=O)CC1	–	12.6 µM (active)
CC(/C=C/c1ccco1)=N/NC(=O)C1COc2ccccc2O1 (stereo unspecified)	16.4% (inactive)	–
CCN(CC)C(=O)Oc1ccc(Br)cc1C(=O)Nc1ccc(F)c(Cl)c1	17.1% (inactive)	–
Cc1ccc(S(=O)(=O)N2CCN(C(=O)Cc3sc(C)nc3-c3ccc(F)cc3)CC2)c(C)c1	–	35.5 µM (active)
COc1ccccc1CCNC(=O)c1cccn1-c1nnc(N2CCCCC2)s1	-17.6% (inactive)	–
COc1cc(OC)cc(-c2nc3nc(C)c(CCC(=O)Nc4ccccc4)c(C)n3n2)c1	1.76% (inactive)	–
Cc1ccc2cccc(NC(=O)c3ccc(OC(C)C)cc3)c2n1	–	11.2 µM (active)
COc1ccc(OC)c(C(=O)c2ccc(Cl)cc2)c1	–	12.6 µM (active)
Cc1cc2nc(C(F)(F)F)cc(-c3cccs3)n2n1	7.65% (inactive)	–
CC1(C(=O)NCc2ccc(F)c(F)c2)Cc2c(-c3ccc4c(c3)OCO4)ccnc2O1 (stereo unspecified)	–	35.5 µM (active)
O=C(Nc1cc(-c2nc3ccccc3o2)ccc1Cl)c1cc([N+](=O)[O-])ccc1N1CCOCC1	8.05% (inactive)	–
COC(=O)c1c(NC(=O)C(C)Oc2ccc(Cl)c(C)c2)sc(C)c1C (stereo unspecified)	16.4% (inactive)	–
CCOc1ccc(/C=C/C(=O)N(CC)CC(=O)NCc2cccs2)cc1OC	0% (inactive)	–
Cc1ccccc1CNC(=O)CCc1cn(Cc2ccccc2C)c2ccccc12	20.1% (inactive)	–
COc1ccc([C@H]2CC(=O)C=C(/C=C/c3ccc(Cl)cc3)C2)cc1	19.9% (inactive)	–
Cc1ccccc1CNC(=O)CCCn1nc(C)c2sc3ccccc3c2c1=O	2.7% (inactive)	–
CCCCn1c(=S)[nH]c2ccccc2c1=O	–	14.1 µM (active)
CS(=O)(=O)N(CC(=O)Nc1ccc(F)cc1)C1CCCCC1	14.6% (inactive)	–
CCc1ccc(S(=O)(=O)c2nnn3c2nc(NCc2ccccc2OC)c2cc(Cl)ccc23)cc1	1.16% (inactive)	–
CCN1CCN(Cc2c(O)ccc3oc(C)c(C(=O)Nc4ccc(C)cc4C)c23)CC1	9.49% (inactive)	–
CC(C)(C)Nc1c(-c2cccs2)nc2ccccn12	-18.1% (inactive)	–
Cc1ccc(C(=O)Nc2cc3c(cc2N2CCCC2)n(C)c(=O)c(=O)n3C)cc1	-6.47% (inactive)	–
O=C(O)c1c(CNCc2cccc(F)c2)c2ccccc2n1Cc1ccccc1	24.3% (inactive)	–
CCOc1ccccc1NC(=O)CN1CCCN(Cc2cccc(Cl)c2)S1(=O)=O	24.2% (inactive)	–

Structure (SMILES)	growth rescue (activation)	Potency
Cc1ccccc1C(CC(=O)c1cccs1)C(C#N)C#N (stereo unspecified)	–	17.8 µM (active)
Cc1nnc(SCC(=O)Nc2cccc(N)c2)n1-c1ccccc1	7.19% (inactive)	–
COc1ccc(N2CCN(C(=O)c3c(C)oc4nc(C)nc(N5CCCC5)c34)CC2)cc1	24.1% (inactive)	–
O=C(COc1ccc(Cl)cc1)Nc1ccc(-c2nc3cc(Cl)ccc3o2)c(O)c1	24.4% (inactive)	–
O=C(CN1C(=O)COc2ccc(S(=O)(=O)N3CCCCCC3)cc21)N1CCN(c2cccc(C(F)(F)F)c2)CC1	-15.3% (inactive)	–
CC1CCc2noc(NC(=O)c3ccc([N+](=O)[O-])cc3)c2C1 (stereo unspecified)	6.42% (inactive)	–
CCCn1c(=O)c(-c2ccccc2)c(O)c2ccccc21	–	22.4 µM (active)
CCOc1ccc(C(=O)Nc2ccc3nc4c(c(Nc5ccccc5OC)c3c2)CCCC4)cc1	-14.8% (inactive)	–
Cc1cccc(-n2c(SCC(N)=O)nc3c(oc4ccccc43)c2=O)c1	26.1% (inactive)	–
Cc1cc2c(cc3c(SCc4cccc(Cl)c4)nnc(C)n32)o1	–	20 µM (active)
CCc1nc(Nc2ccc3nccnc3c2)c2oc3ccccc3c2n1	-11.4% (inactive)	–
COc1ccc(OCCCn2c(C)nc3cc(C)c(C)cc32)cc1	21.8% (inactive)	–
Cc1c(Cl)cccc1NC(=O)Cn1cc(C(=O)c2cccs2)c2ccccc21	22.8% (inactive)	–
COc1ccc(/C(N)=N/OC(=O)CCCc2ccccc2)cc1	–	22.4 µM (active)
COc1ccccc1NC(=O)c1cc(S(=O)(=O)NCCc2ccccc2)ccc1F	26% (inactive)	–
CCCCN(C)c1nnc(NC(=O)Nc2ccc(Br)c(C)c2)s1	22.1% [at 9.22 µM] (inactive)	–
Cc1cc(C)c(-c2n[nH]c3c2C(c2ccccc2F)N(CCO)C3=O)c(O)c1 (stereo unspecified)	6.01% (inactive)	–
Cc1cccc(CC(=O)Nc2cccc(-c3cn4cccnc4n3)c2)c1	1.61% (inactive)	–
CCOC(=O)c1c(C)[nH]c(CCC(=O)NCCCN2CCN(c3cccc(Cl)c3)CC2)c1C	13.5% (inactive)	–
CCCc1c(-c2ccccc2F)ncn1Cc1ccccc1OC	15.3% (inactive)	–
COc1ccc(-n2ccn(CC(=O)Nc3ccc(C)c(C)c3)c(=O)c2=O)cc1OC	8.89% (inactive)	–
COc1ccccc1-c1cc2nc(C)c(CCC(=O)O)c(C)n2n1	12.8% (inactive)	–
CCNc1nc(-c2cc3ccccc3o2)cs1	–	14.1 µM (active)
CC1CCN(c2oc(-c3ccccc3F)nc2C#N)CC1	–	15.8 µM (active)
